Test results reported in PubChem BioAssay AID751 (NMMLSC, 2007).
Among all 24,000 compounds or so, about 40 (0.2%) were called active.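 Rule for the calls: active = inhibition of disassembly above about 33% (limit read from the data); inconclusive = likely self-fluorescent, control bead median signal at least 40; inactive = the rest.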 For the sample, actives were picked, then their nearest neighbours and some compounds at random.

Tested on: 26S proteasome (yeast, GFP-tagged, ATP-dependent disassembly)
Assay: inhibitors of ATP-driven 26S proteasome dissociation, primary screen, biochemical, bead-based flow cytometry, GFP-tagged proteasome (AID 751);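 note: plate controls were ATP control with full disassembly for no effect and ATP-gamma-S intact proteasomes for full effect; higher percent means more bead fluorescence retained so stronger block of disassembly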
Details: anti-FLAG beads, stronger effect = higher value, concentration not given here

Inhibition of disassembly, inactive:
CCOC(=O)Cn1c(=O)oc2cc(S(=O)(=O)N(C)Cc3ccco3)ccc21 0.3%
CCc1nnc(NC(=O)CCC(=O)O)s1 -0.71%
CC(C(=O)N1CCOCC1)N1c2cccc3cccc(c23)S1(=O)=O (stereo not given) -0.85%
CC(=O)Nc1ccc(S(=O)(=O)N2CCC(N(C)CCC(C)C)CC2)cc1 0.37%
O=C(Cc1nn[nH]n1)NCCC1=CCCCC1 3.56%
O=C(NC1(C(F)(F)F)N=C2SCCN2C1=O)c1ccco1 (stereo not given) 1.38%
CCCCOC(=O)Nc1nccs1 0.85%
Cc1cc(C(=O)NCCCc2ccccc2)no1 0.81%
O=C1c2ccncc2C(=O)N1C1CCCCC1 -0.82%
CCOc1ccc(OCC)c(NC(=O)C(NS(=O)(=O)c2ccc3c(c2)oc(=O)n3C)C(C)C)c1 (stereo not given) -0.66%
COc1ccccc1-c1nc(C(F)(F)F)c(OC)o1 -0.84%
O=C1CC(c2cccc(Br)c2)C2=C(CCCC2=O)N1 (stereo not given) 2.93%
O=C(Nc1nc2ccc(S(=O)(=O)N3CCCC3)cc2s1)C1CCCO1 (stereo not given) -0.99%
Cc1nn(-c2ccccc2)c2[nH]c(C(F)(F)F)cc(=O)c12 0.28%
Cc1ccccc1N1CC(c2nc3ccccc3[nH]2)CC1=O (stereo not given) 2.43%
Cc1ccc(S(=O)(=O)N(C)CC(=O)NC2CCCC2)cc1 1.94%
COc1ccc(N2C(=O)C3CCCN3C2c2cc(OC)c(OC)cc2OC)cc1 (stereo not given) 1.25%
Cn1c(=O)[nH]c(=O)c2c1nc(N(CCO)Cc1ccccc1)n2Cc1ccccc1Cl 0.72%
CCOc1cc2[nH]c(=S)n(CCCN3CCCC3=O)c(=O)c2cc1OCC -0.66%
Cc1ccc(C(c2sc3nc(C)nn3c2O)N2CCN(c3ccc(F)cc3)CC2)cc1 (stereo not given) -0.24%
COc1ccc(CCNC(=O)c2ccc3c(c2)NC(=O)C(N2CCOCC2)S3)cc1OC (stereo not given) 7.35%
CCc1ccc(NC(=O)CSc2nc3ccccc3c(=O)n2CCN2CCOCC2)cc1 -3.37%
Cc1cc(Nc2cccc(C)c2C)n2ncnc2n1 1.4%
CCn1cc(C(=O)N2CCN(C3CCCCC3)CC2)c2cc(OC)c(OC)cc2c1=O -1.25%
CC(C)CNS(=O)(=O)c1ccc(OCC(=O)Nc2ccc3c(c2)OCO3)c(Cl)c1 0.65%
Nc1ccc(-n2nncc2-c2ccco2)cc1 -0.06%
COc1ccc(-c2nc(CS(=O)CC(=O)N3CCc4ccccc4C3)c(C)o2)cc1 (stereo not given) 1.96%
C#CCN1C(=O)C(O)(CC(=O)c2cc(OC)ccc2OC)c2ccccc21 (stereo not given) -0.27%
Cc1nnc(NC(=O)CCC(=O)N2CCC(C)CC2)s1 -1.57%
CCOC(=O)N1CCC(Nc2c(NCCCN3CCN(c4ccc(OC)cc4)CC3)c(=O)c2=O)CC1 1.14%
